A short description of assay [1]: CCTE_Shafer_MEA_acute_cross_correlation_area: CCTE's Neural Acute Assay for Area of Cross Correlation, Shafer Lab (AID 2284024; active = hit-call score of the fitted dose curve at least 0.9, where 1 is the maximum; inactive = score below 0.9;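 also: curves fitted for loss of cross-correlation area so actives lower synchrony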). The essentials: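 Rat primary cortical neurons on 48-well MEA, DIV 13 or 15; compounds 0.03-40 uM. Baseline and post-exposure 40 min recordings at 37 C; percent change in area under pooled inter-electrode cross-correlation near zero lag, relative to DMSO.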

The nature of assay [2]: CCTE_Shafer_MEA_acute_cross_correlation_HWHM: CCTE's Neural Acute Assay for Cross Correlation at Half Width at Half Maximum, Shafer Lab (AID 2284026; active = hit-call score of the fitted dose curve at least 0.9, where 1 is the maximum; inactive = score below 0.9;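 also: percent change per well from pre-dose baseline in spike cross-correlogram half width; hits are a decrease in cross-correlogram half width relative to DMSO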;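 as to outcome: spontaneous network firing of rat primary cortical neurons on multiwell microelectrode arrays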). A digest of the protocol:
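Rat primary cortical neurons on 48-well MEA plates; 40-min baseline and 40-min post-exposure recordings at 37 C on DIV 13 or 15, compounds 0.03-40 uM. Spikes detected at 8x rms noise; percent change in cross-correlogram HWHM per well vs baseline.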

Assay [3] in a line: CCTE_Shafer_MEA_acute_synchrony_index: CCTE's Neural Acute Assay for Synchrony, Shafer Lab (AID 2284027; active = hit-call score of the fitted dose curve at least 0.9, where 1 is the maximum; inactive = score below 0.9;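 also: network synchrony index of spontaneous spiking in primary rat cortical neurons on MEAs; fitted for loss of signal so actives lower synchrony relative to DMSO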). The essentials:
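Primary rat cortical neurons on 16-electrode MEA wells were recorded 40 min at baseline (DIV 13 or 15) and 40 min after compound (0.03-40 uM) at 37 C. Synchrony index (0-1) expressed as percent change from baseline, versus DMSO.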

Assay [4] has as its target Estrogen receptor (Homo sapiens) (UniProt P03372). In words: CCTE_Deisenroth_AIME_384WELL_LUC_Active: CCTE's 384-well Estrogen Receptor Transactivation Assay with AIME metabolic competence (ERTA luciferase; metabolism positive), Deisenroth Lab (AID 2284030). The essentials:
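Chemicals (10-point, 0.002-200 uM) were first incubated 2 hours with alginate-immobilized induced male Sprague Dawley rat liver S9. The conditioned medium was then applied to VM7Luc4E2 cells for 24 hours, with ER luciferase induction read by luminescence relative to 17beta-estradiol.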

Assay [5] in a line: CCTE_Deisenroth_AIME_384WELL_CTox_Active: Cytotoxicity Assessment (CTOX) in CCTE's 384-well Estrogen Receptor Transactivation Assay with AIME metabolic competence (metabolism positive), Deisenroth Lab (AID 2284037).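 Also: activity means signal loss indicating cell death.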 A digest of the protocol: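 Cytotoxicity in VM7Luc4E2 breast cells, 24 hour, measured as protease-substrate fluorescence loss, after 2-hour metabolic conditioning with induced rat hepatic S9 in alginate microspheres. Concentrations 0.002 - 200 uM, 10 points, bidirectional fitting.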

For assay [6], the target named is Estrogen receptor (Homo sapiens) (UniProt P03372). In words: CCTE_Deisenroth_AIME_384WELL_LUC_Inactive: CCTE's 384-well Estrogen Receptor Transactivation Assay without AIME metabolic competence (ERTA luciferase; metabolism negative), Deisenroth Lab (AID 2284038).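 Also: VM7Luc4E2 breast cells given medium preincubated 2 h with S9-free microspheres; hits raise estrogen receptor luciferase signal so potencies reflect agonists.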 A digest of the protocol:
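Chemicals (10-point series, 0.002 - 200 uM) were incubated 2 hours with alginate-water microsphere lids lacking S9, then the conditioned medium was transferred to VM7Luc4E2 breast cells for 24 hour. Luciferase induction was read by bioluminescence, fitted upward relative to 17beta-estradiol.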

Assay [7] in a line: CCTE_Deisenroth_AIME_384WELL_CTox_Inactive: Cytotoxicity Assessment (CTOX) in CCTE's 384-well Estrogen Receptor Transactivation Assay without AIME metabolic competence (metabolism negative), Deisenroth Lab (AID 2284039).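 Also: cell viability via live-cell protease substrate cleaved to fluorescent probe; cells exposed 24 h to medium preincubated 2 h with alginate-water beads without S9; loss of fluorescence signal means loss of viability.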 A digest of the protocol:
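VM7Luc4E2 cells, metabolism-negative arm: test chemicals (0.002–200 uM, 10 points) pre-incubated 2 h with alginate-water microspheres, then medium transferred to cells for 24 h. Viability read as protease-substrate cleavage to fluorescent probe; loss-of-signal, bidirectional fitting.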

Assay [8] can be described thus: CCTE_Shafer_MEA_dev_per_burst_spike_percent: CCTE's Neural Network Formation Assay for Percent of Spikes in a Burst, Shafer Lab (AID 2284032; active = hit-call score of the fitted dose curve at least 0.9, where 1 is the maximum; inactive = score below 0.9;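 as to AC50: fitted as a decrease in burst spike percentage below DMSO baseline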). A digest of the protocol:
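Rat primary cortical neurons on 16-electrode MEA wells, dosed from plating day 0 for 12 days with renewal on DIV 5 and 9; spikes-in-bursts percentage averaged over bursting electrodes, collapsed as AUC across days 5, 7, 9, 12; loss direction versus DMSO.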

Assay [9] is described as follows: CCTE_Deisenroth_AIME_96WELL_CTox_Active: Cytotoxicity Assessment (CTOX) in CCTE's 96-well Estrogen Receptor Transactivation Assay with AIME metabolic competence (metabolism positive), Deisenroth Lab (AID 2284028). A digest of the protocol: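 Chemicals (0.002–200 uM) were first incubated 2 h with alginate-immobilized phenobarbital/beta-naphthoflavone-induced male rat liver S9; conditioned medium then went onto VM7Luc4E2 cells for 24 h, with viability read by protease-substrate fluorescence, fitted bidirectionally.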

Assay [10] can be described thus: CCTE_Deisenroth_AIME_96WELL_CTox_Inactive: Cytotoxicity Assessment (CTOX) in CCTE's 96-well Estrogen Receptor Transactivation Assay without AIME metabolic competence (metabolism negative), Deisenroth Lab (AID 2284029). The essentials:
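Chemicals (10-point series, 0.002-200 uM) were incubated 2 h with alginate-water microspheres lacking S9. The conditioned medium was then transferred onto VM7Luc4E2 cells for 24 h. Viability was measured by protease-substrate cleavage to a fluorescent probe, with loss of signal fitted bidirectionally; n≥4 experimental replicates.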

The structures appear in SMILES notation. Results filed as inconclusive are left out. A structure can be active in one record and inactive in another. Active and inactive are the calls of the source. The calls were made as follows, unless noted: active = hit-call score of the fitted dose curve at least 0.9, where 1 is the maximum; inconclusive = response in the unintended direction; inactive = score below 0.9.

Estrogen receptor (Homo sapiens), sequence (P03372 whole entry, looked up): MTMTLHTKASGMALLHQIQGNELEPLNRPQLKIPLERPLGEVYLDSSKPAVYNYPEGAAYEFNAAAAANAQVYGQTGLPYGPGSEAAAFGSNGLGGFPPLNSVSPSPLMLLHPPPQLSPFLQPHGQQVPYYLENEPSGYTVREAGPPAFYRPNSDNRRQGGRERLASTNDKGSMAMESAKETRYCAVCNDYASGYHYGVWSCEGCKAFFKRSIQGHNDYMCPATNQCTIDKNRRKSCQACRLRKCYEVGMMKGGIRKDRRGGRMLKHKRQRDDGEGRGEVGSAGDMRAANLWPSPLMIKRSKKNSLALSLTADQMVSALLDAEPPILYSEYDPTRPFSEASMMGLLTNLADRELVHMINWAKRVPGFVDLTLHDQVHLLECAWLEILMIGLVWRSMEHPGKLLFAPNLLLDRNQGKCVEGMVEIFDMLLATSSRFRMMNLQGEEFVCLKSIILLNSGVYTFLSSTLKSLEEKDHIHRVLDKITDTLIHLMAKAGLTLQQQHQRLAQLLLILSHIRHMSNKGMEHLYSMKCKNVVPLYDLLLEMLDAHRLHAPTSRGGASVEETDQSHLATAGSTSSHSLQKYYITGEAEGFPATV

Regarding `CCCCCCCCCCCCc1ccccc1`, the compound was called inactive in [1], in assay [2] and in [3].
In the case of `O=C(O)c1cccc(Oc2ccccc2)c1`, the outcome in assay [4], in assay [5] and in assay [6] was inactive. In addition, the AC50 in [7] was 0.000708 µM (active).
Take `COc1ccc2sc(C(=O)Nc3nnn[nH]3)c(OC(C)C)c2c1`: the compound was classed as inactive in assay [1], in assay [2], in assay [3], in assay [4] and in [7]. For the same compound, in [5], the AC50 is 45 µM (active).
In the case of `O=c1n(CC2CO2)c(=O)n(CC2CO2)c(=O)n1CC1CO1` (configuration not stated), the result in [4] and in assay [6] was inactive. Moreover, the figures for the half-maximal activity concentration (AC50) in assay [5] and in assay [7] were 136 µM (active) and 100 µM (active), respectively.
Regarding `CCCN(C1CCN(C(=O)C2CCNCC2)CC1)[C@@H]1CCc2ccc(OC)cc2C1`, the result in [1], in assay [2] and in [5] was inactive. In addition, the AC50 in assay [3] was 17.7 µM (active).
Regarding `On1ccccc1=S`, the outcome in [1], in assay [2], in [3], in assay [5] and in assay [7] was inactive.
As for `CCCCC(CC)COC(=O)CCCCCCCCC(=O)OCC(CC)CCCC` (configuration not stated), the outcome in assay [1], in [2] and in assay [3] was inactive.
As to `CCC(C)(C)C(=O)O[C@H]1C[C@@H](C)C=C2C=C[C@H](C)[C@H](CC[C@@H]3C[C@@H](O)CC(=O)O3)[C@H]21`, the outcome in assay [1], in assay [2] and in assay [3] was inactive. Also, in [8], the half-maximal activity concentration (AC50) is 2.74 µM (active).
Regarding `Cc1[nH]cnc1C[C@H]1CCc2c(C)c3ccccc3n2C1=O`, the compound was called inactive in assay [1]. The AC50 in assay [2] is 30.7 µM (active); in [3] it was 8.89 µM (active).
Consider `CC[C@H]1CC[C@H](NCc2cc3c(cc2OC)[C@H]2C[C@H]2C(=O)N3C)[C@H](c2ccccc2)N1`, for which the outcome in [1] and in [3] was inactive. Further, in [2], the AC50 is 20 µM (active).
In the case of `CCCCCCCCO`, the compound was classed as inactive in [4], in assay [5], in assay [6] and in assay [7].
Take `CCOC(=O)c1ccc(C2CCC(NC[C@H](O)COc3ccc(O)c(NS(C)(=O)=O)c3)CC2)cc1` (some centres not stated): the outcome in assay [1] and in [2] was inactive. For the same compound, the AC50 in assay [3] is 28.8 µM (active); in [5], 100 µM (active); in assay [7] it was 128 µM (active).
Consider `CCCCCCc1ccc(O)cc1O`, for which the call in [1] was inactive. Further, the AC50 in [2] is 20 µM (active); in assay [3] it was 6.73 µM (active); in [5], 104 µM (active); in assay [7], 162 µM (active).
In the case of `Cn1c(=O)cc(Oc2ccc(F)cc2F)c2cnc(NCC(C)(C)O)nc21`, the compound was called inactive in assay [4], in assay [5], in assay [6] and in assay [7].
On to `O=P(OC(CCl)CCl)(OC(CCl)CCl)OC(CCl)CCl`, for which the compound was called inactive in assay [1], in assay [2], in assay [3] and in [8]. Moreover, the AC50 was 23.5 µM (active) in assay [2] and 23 µM (active) in [3].
Consider `Cn1c(=O)c2c(ncn2C)n(C)c1=O`, for which the result in assay [1], in assay [2], in assay [3], in assay [9], in [10] and in assay [8] was inactive. The call in assay [5] and in [7] was inactive.
In the case of `CC[C@H]1OC(=O)[C@H](C)[C@@H](O[C@H]2C[C@@](C)(OC)[C@@H](O)[C@H](C)O2)[C@H](C)[C@@H](O[C@@H]2O[C@H](C)C[C@H](N(C)C)[C@H]2O)[C@](C)(O)C[C@@H](C)C(=O)[C@H](C)[C@@H](O)[C@]1(C)O`, the compound was called inactive in assay [1], in [2], in [3] and in [8].
For `Cn1cnc([N+](=O)[O-])c1Sc1ncnc2nc[nH]c12`, the result in [1], in [2] and in assay [3] was inactive.
On to `COc1cccc(-c2ccc(/C=C\CN3CCCCCC3)cc2Cl)c1`, for which the AC50 in assay [1] is 3.7 µM (active). Also, the compound was classed as inactive in assay [2], in assay [3], in assay [4], in assay [5], in assay [6] and in assay [7].
For `Nc1ccc(Nc2ccccc2)cc1`, the AC50 in assay [4] is 114 µM (active); in assay [7], 74.6 µM (active). In addition, the compound was called inactive in [5] and in assay [6].
Take `CC(C)=CCCC(C)=CC=O`: the outcome in [1], in assay [2] and in assay [3] was inactive.
For the compound `O=C(O)c1cc(N=Nc2ccc(S(=O)(=O)Nc3ccccn3)cc2)ccc1O`, the outcome in assay [1], in [2] and in assay [3] was inactive. The AC50 in [5] is 100 µM (active); in assay [7], 49.7 µM (active).
Take `O=C(O)CCN(C1(C(=O)NO)CCCC1)S(=O)(=O)c1ccc(Oc2ccc(F)cc2)cc1`: the call in assay [1], in [2] and in assay [3] was inactive.
Take `NC(=O)NO`: the call in [8] was inactive.
Regarding `CC1=CC(=O)CC(C)(C)C1`, the outcome in assay [5] and in [7] was inactive.
For the compound `Cc1c(-c2cccnc2)c2ccccc2n1CCCCC(=O)O`, the result in assay [5] was inactive.
As for `COCCOc1cc2cc(C(=O)NC3CCN(C(C)C)CC3)n(CC(=O)Nc3ccc(Cl)cn3)c2cn1`, the call in assay [5] and in assay [7] was inactive.
Take `CNCc1ccc(NC(=O)c2c[nH]c3c2C(=O)CCC3)cc1`: the AC50 in assay [8] was 1.98 µM (active). For the same compound, the compound was called inactive in [5] and in assay [7].
On to `COc1ccc(-n2nc(C(F)F)cc2-c2ccc(S(C)=O)cc2)cc1` (configuration not stated), for which the result in assay [8] was inactive.
As to `CCCC(=O)OCC`, the compound was called inactive in assay [4] and in assay [6].
Take `O=C1CCC(N2C(=O)c3ccccc3C2=O)C(=O)N1` (configuration not stated): the compound was called inactive in [8].
In the case of `CC[C@H](C)C(=O)O[C@H]1C[C@@H](C)C=C2C=C[C@H](C)[C@H](CC[C@@H]3C[C@@H](O)CC(=O)O3)[C@H]21`, the AC50 in assay [8] was 10 µM (active).
Regarding `Cc1ccc(N)cc1O`, the compound was classed as inactive in assay [4], in [6] and in assay [7].
Regarding `CCOCCOCCOCCO`, the compound was classed as inactive in assay [5] and in assay [7].
On to `CC(=O)OCCC(C)C`, for which the call in assay [5] and in [7] was inactive.
With `C=CC(=C)CCC=C(C)C`, the result in [4] and in assay [6] was inactive.
As for `CC(C)c1cccc(C(C)C)c1N1C(=O)c2ccc(O)cc2C1=O`, the call in assay [5] and in assay [7] was inactive.
Consider `O=c1[nH]c2ccc(S(=O)CCN3CCC(Cc4ccc(F)cc4)CC3)cc2o1` (configuration not stated), for which the compound was classed as inactive in assay [4] and in assay [6].
`Oc1ccc2c(c1)-c1ccccc1C2`: in assay [5], the call was inactive. For the same compound, in assay [7], the AC50 was 156 µM (active).
As to `CC(C)CCCCCCCOC(=O)CCCCC(=O)OCCCCCCCC(C)C`, in assay [5], the compound was classed as inactive.
With `Cc1ccc(O)cc1`, the compound was called inactive in assay [5].
As to `CC(C)=CCC/C(C)=C\CO`, the compound was classed as inactive in [5] and in assay [7].
Take `CCN(C(=O)c1cc(C)cc(OC[C@H](C)Nc2ccncc2)c1)C(C)C`: the result in assay [5] and in assay [7] was inactive.
In the case of `Nc1nc2ncc(CNc3ccc(C(=O)N[C@@H](CCC(=O)O)C(=O)O)cc3)nc2c(=O)[nH]1`, the compound was classed as inactive in [8].
Regarding `CC(C)CCO`, the result in assay [4], in [6] and in assay [7] was inactive.
In the case of `Nc1cccc(N)c1`, in assay [7], the outcome was inactive.
Take `COCCOCCOCCOC`: the outcome in assay [5] and in assay [7] was inactive.

For orientation: AC50 means the concentration giving half of the maximal activity seen.
